According to paper PMC7862700, “An all-to-all approach to the identification of sequence-specific readers for epigenetic DNA modifications on cytosine”:

Key:
Experiment in all cases: DAPPL (digital affinity profiling via proximity ligation, sequencing); 10 mM Tris-HCl pH 7.5, 50 mM NaCl, 1 mM DTT, 4% glycerol, room temperature, 30 min; GST-TFs on glutathione beads, 16-mer random dsDNA library, 0.1% formaldehyde crosslink after washing; high values mean tight binding
FLI1 = biological target: T1, FLI1 (Homo sapiens, UniProt Q01543 1-452); settings: protein: recombinant; tags: N-terminal GST; dsDNA, one strand shown
T1 sequence: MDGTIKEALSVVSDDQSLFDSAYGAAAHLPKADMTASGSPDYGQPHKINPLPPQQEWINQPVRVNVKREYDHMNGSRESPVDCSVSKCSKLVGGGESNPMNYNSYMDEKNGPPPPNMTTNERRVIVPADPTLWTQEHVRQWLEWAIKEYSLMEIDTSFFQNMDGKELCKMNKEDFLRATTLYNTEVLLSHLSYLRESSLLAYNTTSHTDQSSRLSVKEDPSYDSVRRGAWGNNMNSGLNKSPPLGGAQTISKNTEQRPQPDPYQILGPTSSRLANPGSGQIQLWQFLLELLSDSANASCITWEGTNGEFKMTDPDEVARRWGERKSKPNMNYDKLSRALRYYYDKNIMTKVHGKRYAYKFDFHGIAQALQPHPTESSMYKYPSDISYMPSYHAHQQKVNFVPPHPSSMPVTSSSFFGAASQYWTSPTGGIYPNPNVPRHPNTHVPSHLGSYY
Outline: (§1)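 Human transcription factors were made in yeast as GST fusions, captured on glutathione beads and barcoded with DNA. With a tag-only sample included, the pool was incubated with 200 nmole of a random double-stranded 16-mer DNA library in Tris/NaCl/DTT/glycerol buffer at room temperature for 30 min, then crosslinked with 0.1% formaldehyde after washing, ligated by proximity, amplified and sequenced. For binding signal, each hexamer's read frequency for a factor is divided by its frequency for the tag-only sample.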

ELK1 = biological target: T2, ELK1 (Homo sapiens, UniProt P19419 1-428); settings: protein: recombinant; tags: N-terminal GST; dsDNA, one strand shown
T2 sequence: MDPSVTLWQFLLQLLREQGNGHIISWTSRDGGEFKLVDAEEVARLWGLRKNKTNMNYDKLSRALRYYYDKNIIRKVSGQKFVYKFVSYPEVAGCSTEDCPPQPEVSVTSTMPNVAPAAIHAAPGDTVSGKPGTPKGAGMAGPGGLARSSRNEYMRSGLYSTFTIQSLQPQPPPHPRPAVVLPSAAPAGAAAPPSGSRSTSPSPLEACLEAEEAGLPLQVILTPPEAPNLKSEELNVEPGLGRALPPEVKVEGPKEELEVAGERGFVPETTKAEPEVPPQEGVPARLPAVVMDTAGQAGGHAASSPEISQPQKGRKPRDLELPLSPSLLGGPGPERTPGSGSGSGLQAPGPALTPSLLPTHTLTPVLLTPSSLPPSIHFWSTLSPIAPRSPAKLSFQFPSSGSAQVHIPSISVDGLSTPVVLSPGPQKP
Outline: as §1

GABPA = biological target: T3, GABPA (Homo sapiens, UniProt Q06546 1-454); settings: protein: recombinant; tags: N-terminal GST; dsDNA, one strand shown
T3 sequence: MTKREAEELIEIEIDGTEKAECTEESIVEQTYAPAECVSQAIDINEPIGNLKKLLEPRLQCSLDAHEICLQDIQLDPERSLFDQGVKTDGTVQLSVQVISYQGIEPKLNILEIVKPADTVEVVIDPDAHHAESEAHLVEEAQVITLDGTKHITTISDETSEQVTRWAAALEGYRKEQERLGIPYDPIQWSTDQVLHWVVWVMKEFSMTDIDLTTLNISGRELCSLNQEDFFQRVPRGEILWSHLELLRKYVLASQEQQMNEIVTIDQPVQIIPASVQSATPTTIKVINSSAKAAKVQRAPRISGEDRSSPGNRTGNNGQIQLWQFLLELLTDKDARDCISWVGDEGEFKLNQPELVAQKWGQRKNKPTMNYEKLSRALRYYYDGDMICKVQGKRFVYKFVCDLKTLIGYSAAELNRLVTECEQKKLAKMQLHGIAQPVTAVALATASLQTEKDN
Outline: as §1

ERG = biological target: T4, ERG (Homo sapiens, UniProt P11308 1-479); settings: protein: recombinant; tags: N-terminal GST; dsDNA, one strand shown
T4 sequence: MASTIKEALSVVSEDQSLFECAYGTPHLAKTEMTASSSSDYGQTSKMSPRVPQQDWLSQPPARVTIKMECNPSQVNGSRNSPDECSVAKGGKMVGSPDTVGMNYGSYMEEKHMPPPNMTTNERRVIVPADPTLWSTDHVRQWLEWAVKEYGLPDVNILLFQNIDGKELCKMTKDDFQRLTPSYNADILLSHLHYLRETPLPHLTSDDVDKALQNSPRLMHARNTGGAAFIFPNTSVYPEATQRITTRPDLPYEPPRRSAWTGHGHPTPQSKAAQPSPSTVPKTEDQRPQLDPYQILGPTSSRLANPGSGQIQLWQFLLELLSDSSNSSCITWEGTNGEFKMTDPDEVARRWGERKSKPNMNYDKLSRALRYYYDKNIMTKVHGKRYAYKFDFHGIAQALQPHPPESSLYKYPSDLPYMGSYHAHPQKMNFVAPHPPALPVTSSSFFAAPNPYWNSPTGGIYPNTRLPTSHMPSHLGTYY
Outline: as §1

ELF1 = ELF1 (Homo sapiens, UniProt P32519 1-619); settings: protein: recombinant; tags: N-terminal GST; dsDNA, one strand shown
Outline: as §1

SPIB = SPIB (Homo sapiens, UniProt Q01892 1-262); settings: protein: recombinant; tags: N-terminal GST; dsDNA, one strand shown
Outline: as §1

ELK3 = biological target: T5, ELK3 (Homo sapiens, UniProt P41970 1-407); settings: protein: recombinant; tags: N-terminal GST; dsDNA, one strand shown
T5 sequence: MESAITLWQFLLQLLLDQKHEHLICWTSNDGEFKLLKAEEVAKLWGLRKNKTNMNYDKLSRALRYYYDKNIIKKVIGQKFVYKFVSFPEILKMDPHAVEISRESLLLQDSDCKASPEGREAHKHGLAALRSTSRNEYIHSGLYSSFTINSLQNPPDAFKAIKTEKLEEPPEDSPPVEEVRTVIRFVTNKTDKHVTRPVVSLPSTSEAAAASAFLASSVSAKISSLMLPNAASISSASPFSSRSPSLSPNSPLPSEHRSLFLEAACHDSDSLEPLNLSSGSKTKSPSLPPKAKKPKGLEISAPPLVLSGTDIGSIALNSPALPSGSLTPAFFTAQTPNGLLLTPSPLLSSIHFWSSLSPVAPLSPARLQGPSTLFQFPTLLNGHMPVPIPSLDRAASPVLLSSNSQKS
Outline: as §1

ETV5 = ETV5 (Homo sapiens, UniProt P41161 1-510); settings: protein: recombinant; tags: N-terminal GST; dsDNA, one strand shown
Outline: as §1

HSF1 = HSF1 (Homo sapiens, UniProt Q00613 1-529); settings: protein: recombinant; tags: N-terminal GST; chain copies: 3; dsDNA, one strand shown
Outline: as §1

SPIC = biological target: T6, SPIC (Homo sapiens, UniProt Q8N5J4 1-248); settings: protein: recombinant; tags: N-terminal GST; dsDNA, one strand shown
T6 sequence: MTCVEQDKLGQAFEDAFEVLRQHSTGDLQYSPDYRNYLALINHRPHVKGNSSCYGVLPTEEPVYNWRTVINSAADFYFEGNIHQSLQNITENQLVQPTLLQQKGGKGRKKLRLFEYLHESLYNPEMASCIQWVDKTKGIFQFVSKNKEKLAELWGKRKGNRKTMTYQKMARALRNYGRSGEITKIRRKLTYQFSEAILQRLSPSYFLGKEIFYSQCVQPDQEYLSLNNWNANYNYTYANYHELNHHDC
Outline: as §1

ELF4 = ELF4 (Homo sapiens, UniProt Q99607 1-663); settings: protein: recombinant; tags: N-terminal GST; dsDNA, one strand shown
Outline: as §1

ELK4 = biological target: T7, ELK4 (Homo sapiens, UniProt P28324-2 1-405); settings: protein: recombinant; tags: N-terminal GST; dsDNA, one strand shown
T7 sequence: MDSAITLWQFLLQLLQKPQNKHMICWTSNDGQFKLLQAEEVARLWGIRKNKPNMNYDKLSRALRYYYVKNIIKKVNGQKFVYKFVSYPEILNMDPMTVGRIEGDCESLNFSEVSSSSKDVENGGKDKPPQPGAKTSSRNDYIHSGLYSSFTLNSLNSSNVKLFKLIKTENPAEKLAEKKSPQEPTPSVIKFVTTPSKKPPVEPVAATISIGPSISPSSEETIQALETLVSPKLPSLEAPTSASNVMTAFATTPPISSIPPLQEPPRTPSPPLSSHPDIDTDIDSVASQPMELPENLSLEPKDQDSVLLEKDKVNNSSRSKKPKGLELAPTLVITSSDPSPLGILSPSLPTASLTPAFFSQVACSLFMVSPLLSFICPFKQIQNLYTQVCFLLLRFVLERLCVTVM
Outline: as §1

ELF3 = biological target: T8, ELF3 (Homo sapiens, UniProt P78545 1-371); settings: protein: recombinant; tags: N-terminal GST; dsDNA, one strand shown
T8 sequence: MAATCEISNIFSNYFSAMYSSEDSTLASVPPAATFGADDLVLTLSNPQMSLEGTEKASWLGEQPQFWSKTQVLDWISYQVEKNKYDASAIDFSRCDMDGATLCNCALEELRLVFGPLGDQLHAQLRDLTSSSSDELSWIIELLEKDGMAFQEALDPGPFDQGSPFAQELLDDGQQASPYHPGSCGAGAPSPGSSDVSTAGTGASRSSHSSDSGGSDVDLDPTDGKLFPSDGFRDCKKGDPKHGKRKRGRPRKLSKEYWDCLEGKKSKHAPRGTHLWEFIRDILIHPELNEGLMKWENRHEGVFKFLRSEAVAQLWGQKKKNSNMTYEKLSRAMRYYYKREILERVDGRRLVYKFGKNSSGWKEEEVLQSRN
Outline: as §1

CRX = CRX (Homo sapiens, UniProt O43186 1-299); settings: protein: recombinant; tags: N-terminal GST; dsDNA, one strand shown
Outline: as §1

CRX, sequence (O43186 whole entry): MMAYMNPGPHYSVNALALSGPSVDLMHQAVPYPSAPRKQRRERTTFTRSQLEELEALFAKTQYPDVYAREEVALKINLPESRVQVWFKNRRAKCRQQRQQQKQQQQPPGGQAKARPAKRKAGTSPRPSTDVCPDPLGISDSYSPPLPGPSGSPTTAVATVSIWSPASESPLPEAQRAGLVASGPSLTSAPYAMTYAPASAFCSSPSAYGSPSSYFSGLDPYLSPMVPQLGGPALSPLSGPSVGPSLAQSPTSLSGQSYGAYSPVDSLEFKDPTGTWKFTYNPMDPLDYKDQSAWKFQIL
ELF1, sequence (P32519 whole entry): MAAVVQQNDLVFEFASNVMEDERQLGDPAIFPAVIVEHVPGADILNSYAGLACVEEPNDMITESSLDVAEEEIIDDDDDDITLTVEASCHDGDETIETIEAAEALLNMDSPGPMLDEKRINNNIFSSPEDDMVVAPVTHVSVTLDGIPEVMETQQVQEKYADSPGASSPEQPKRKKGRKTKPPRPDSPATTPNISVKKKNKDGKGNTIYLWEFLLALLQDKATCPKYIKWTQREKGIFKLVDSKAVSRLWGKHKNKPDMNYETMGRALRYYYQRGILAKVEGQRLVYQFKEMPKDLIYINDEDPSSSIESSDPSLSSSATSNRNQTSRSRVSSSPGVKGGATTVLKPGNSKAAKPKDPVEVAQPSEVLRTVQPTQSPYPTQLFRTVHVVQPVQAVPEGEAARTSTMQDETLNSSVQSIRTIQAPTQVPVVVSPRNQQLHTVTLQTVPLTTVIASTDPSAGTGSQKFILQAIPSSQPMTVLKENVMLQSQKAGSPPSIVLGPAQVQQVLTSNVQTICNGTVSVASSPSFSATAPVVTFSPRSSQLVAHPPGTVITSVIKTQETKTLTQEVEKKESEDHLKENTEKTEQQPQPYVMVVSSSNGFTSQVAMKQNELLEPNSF
SPIB, sequence (Q01892 whole entry): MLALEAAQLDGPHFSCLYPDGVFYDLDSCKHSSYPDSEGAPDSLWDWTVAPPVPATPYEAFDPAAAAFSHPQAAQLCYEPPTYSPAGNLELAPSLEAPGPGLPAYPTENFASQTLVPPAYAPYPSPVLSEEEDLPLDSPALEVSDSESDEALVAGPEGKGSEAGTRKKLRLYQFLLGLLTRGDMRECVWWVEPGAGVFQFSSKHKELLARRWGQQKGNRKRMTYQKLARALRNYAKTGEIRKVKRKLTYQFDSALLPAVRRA
HSF1, sequence (Q00613 whole entry): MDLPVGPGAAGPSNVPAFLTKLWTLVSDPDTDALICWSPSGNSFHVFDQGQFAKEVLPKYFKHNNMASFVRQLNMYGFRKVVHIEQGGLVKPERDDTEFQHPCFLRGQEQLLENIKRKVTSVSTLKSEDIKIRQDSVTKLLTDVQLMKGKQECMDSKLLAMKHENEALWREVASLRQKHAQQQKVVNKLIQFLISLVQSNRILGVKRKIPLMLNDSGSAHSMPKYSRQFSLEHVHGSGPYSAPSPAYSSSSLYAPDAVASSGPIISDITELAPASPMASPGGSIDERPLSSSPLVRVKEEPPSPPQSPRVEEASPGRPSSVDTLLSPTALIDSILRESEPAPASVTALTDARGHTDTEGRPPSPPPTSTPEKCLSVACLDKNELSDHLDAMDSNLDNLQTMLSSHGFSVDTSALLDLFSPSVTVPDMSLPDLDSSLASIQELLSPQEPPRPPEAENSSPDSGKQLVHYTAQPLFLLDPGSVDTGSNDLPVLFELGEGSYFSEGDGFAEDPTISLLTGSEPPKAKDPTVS
ELF4, sequence (Q99607 whole entry): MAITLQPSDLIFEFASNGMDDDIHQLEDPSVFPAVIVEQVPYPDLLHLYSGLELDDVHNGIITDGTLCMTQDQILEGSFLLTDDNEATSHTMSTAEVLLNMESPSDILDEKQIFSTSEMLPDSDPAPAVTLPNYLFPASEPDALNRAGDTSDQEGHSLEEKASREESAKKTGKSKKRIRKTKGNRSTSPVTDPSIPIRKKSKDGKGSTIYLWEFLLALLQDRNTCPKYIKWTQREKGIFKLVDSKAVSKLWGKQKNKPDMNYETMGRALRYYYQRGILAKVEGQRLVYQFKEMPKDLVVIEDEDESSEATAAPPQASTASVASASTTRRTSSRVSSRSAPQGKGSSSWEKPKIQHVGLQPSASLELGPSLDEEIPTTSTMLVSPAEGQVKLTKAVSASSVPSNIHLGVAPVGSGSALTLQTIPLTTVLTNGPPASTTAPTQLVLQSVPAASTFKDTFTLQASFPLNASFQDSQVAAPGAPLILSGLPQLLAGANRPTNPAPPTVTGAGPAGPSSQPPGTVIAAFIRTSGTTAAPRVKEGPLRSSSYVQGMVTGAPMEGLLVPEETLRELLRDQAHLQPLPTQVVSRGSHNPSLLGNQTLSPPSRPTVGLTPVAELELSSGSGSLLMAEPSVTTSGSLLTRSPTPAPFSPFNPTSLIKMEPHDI
ETV5, sequence (P41161 whole entry): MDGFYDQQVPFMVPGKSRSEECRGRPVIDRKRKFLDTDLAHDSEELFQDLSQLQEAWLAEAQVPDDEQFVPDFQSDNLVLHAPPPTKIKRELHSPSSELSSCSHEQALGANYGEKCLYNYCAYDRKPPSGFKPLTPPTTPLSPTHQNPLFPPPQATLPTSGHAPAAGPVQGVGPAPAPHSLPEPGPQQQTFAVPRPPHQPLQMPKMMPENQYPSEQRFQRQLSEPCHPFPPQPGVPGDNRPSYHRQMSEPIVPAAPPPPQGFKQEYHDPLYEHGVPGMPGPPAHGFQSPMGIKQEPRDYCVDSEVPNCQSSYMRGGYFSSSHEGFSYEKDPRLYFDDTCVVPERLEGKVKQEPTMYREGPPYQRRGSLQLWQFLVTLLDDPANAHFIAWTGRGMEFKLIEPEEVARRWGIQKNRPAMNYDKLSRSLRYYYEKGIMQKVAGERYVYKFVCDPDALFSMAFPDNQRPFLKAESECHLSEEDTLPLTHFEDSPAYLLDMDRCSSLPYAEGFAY

Sequence: AATCGA
- binding signal (FLI1): 1 fold enrichment (6-mer frequency, TF over GST control)
- binding signal (ELK1): 1.06 fold enrichment (6-mer frequency, TF over GST control)
- binding signal (GABPA): 1.07 fold enrichment (6-mer frequency, TF over GST control)
- binding signal (ERG): 1.02 fold enrichment (6-mer frequency, TF over GST control)
- binding signal (ELF1): 1.03 fold enrichment (6-mer frequency, TF over GST control)
- binding signal (SPIB): 1.07 fold enrichment (6-mer frequency, TF over GST control)
- binding signal (ELK3): 1.12 fold enrichment (6-mer frequency, TF over GST control)
- binding signal (ETV5): 1.05 fold enrichment (6-mer frequency, TF over GST control)
- binding signal (HSF1): 1.38 fold enrichment (6-mer frequency, TF over GST control)
- binding signal (SPIC): 1.11 fold enrichment (6-mer frequency, TF over GST control)
- binding signal (ELF4): 1.03 fold enrichment (6-mer frequency, TF over GST control)
- binding signal (ELK4): 1.03 fold enrichment (6-mer frequency, TF over GST control)
- binding signal (ELF3): 1.11 fold enrichment (6-mer frequency, TF over GST control)
- binding signal (CRX): 1.2 fold enrichment (6-mer frequency, TF over GST control)
